Out of some 300,000 compounds screened, about 37,000 (12%) were called active. Cut-off read from the data, not from the text of the source: active = max response mostly above about 13% (no sharp cut-off); inactive = mostly below about 14%. The full list was thinned out, with actives kept by preference.

This test in a line: Cycloheximide Counterscreen for Small Molecule Inhibitors of Shiga Toxin. Note: read at 38.3 µM for the half of the compounds with a filed dose; 0% is about no effect. Conditions: cell reporter, cycloheximide protein synthesis inhibition counterscreen; active compounds read high. (A counterscreen serves to expose hits that act by an unwanted route or on another target.)
For the compound `c1ccc(CSc2ncnc3c2sc2nc(N4CCOCC4)c4c(c23)CCCC4)cc1`, the max response is -3.72% (inactive).

For `COc1ccc(OC)c(S(=O)(=O)Nc2cccc(-c3ccc4nncn4n3)c2)c1`, the max response was -3.34% (inactive).

Regarding `Cc1cc(OC(=O)c2c(Cl)cccc2Cl)nc(C)n1`, the max response was -0.567% (inactive).

For `Cc1ccc(SCCSc2ncccn2)cc1`, the max response was 44.5% (active).

As to `O=[N+]([O-])c1cnc2ccc3ccccc3c2c1`, the max response was 8.23% (inactive).

In the case of `O=C(Cn1cnc([N+](=O)[O-])n1)NCCc1ccccc1`, the max response is 6.14% (inactive).

`O=C(CCn1nnc2ccccc21)OCC(=O)c1ccc([N+](=O)[O-])cc1`: the max response is -6.28% (inactive).

Take `COc1ccc(C(=O)C[n+]2ccc(N)c(C)c2C)cc1`: the max response is -5.16% (inactive).

With `Cc1ccc(Oc2cnn(-c3ccccc3)c(=O)c2Br)cc1`, the max response was 12.3% (inactive).

In the case of `O=C(c1cc(S(=O)(=O)N2CCOCC2)ccc1Cl)N1CCOCC1`, the max response is -3.17% (inactive).

Regarding `C[C@@H]1C[C@@H]2O[C@H]2/C=C\C=C\C(=O)Cc2c(Cl)c(O)cc(O)c2C(=O)O1`, the max response was 8.16% (active).

As to `Nc1nonc1-n1nnc(C(=O)N/N=C\c2ccncc2)c1CN1CCCCC1`, the max response was -1.14% (inactive).

For the compound `Cc1onc(C(=O)NCc2ccc(F)cc2)c1[N+](=O)[O-]`, the max response was 4.59% (inactive).

For the compound `CCOc1ccc(C2C(C#N)=C(N)N(N(C)C)C3=C2C(=O)CCC3)cc1` (centres undefined), the max response is 0.68% (inactive).

Turning to `Cc1cc(=O)[nH]c(N/N=C/c2ccc3c(c2)OCCO3)n1`, the max response was 38.7% (inactive).

On to `COc1ccc(-n2nnnc2SCC(=O)c2ccc(OC)c(OC)c2)cc1`, for which the max response is -0.506% (inactive).

As to `Cc1cccc(N2CCN(S(=O)(=O)c3ccc(-c4cc(C)no4)s3)CC2C)c1` (centres undefined), the max response is -3.69% (inactive).

For `Cc1cccc(NC(=O)c2ccc3ccccc3n2)n1`, the max response was 56.4% (active).

`CCOc1cc(NC(=O)Nc2ccccc2)c(OCC)cc1NC(=O)CC`: the max response is -3.19% (inactive).

On to `CCOC(=O)NNc1cc(C(F)(F)F)ccn1`, for which the max response was -0.89% (inactive).

As to `COc1ccc(C2C(C#N)=C(N)Oc3cc(N)ccc32)cc1OC` (centres undefined), the max response was 11.4% (inactive).

In the case of `O=C(Nc1nonc1-c1ccc(Cl)cc1)c1ccco1`, the max response was 7.55% (inactive).

Consider `Nc1cc(N)nc(SCc2ccc(Cl)cc2)n1`, for which the max response is 15.3% (inactive).

Take `Cc1cccc(C)c1NC(=O)COC(=O)c1ccccc1O`: the max response is -0.421% (inactive).

As to `COc1cc(OC)cc(C(=O)N[C@H](C(=O)Nc2nc3ccccc3[nH]2)C(C)C)c1`, the max response was 0.422% (inactive).

`CC(=O)Nc1ccc(NC(=O)C2CCCN(S(=O)(=O)c3ccc(Cl)cc3)C2)cc1` (centres undefined): the max response was -5.06% (inactive).

In the case of `COc1ccc(CN(C)C(=O)Cc2c[nH]c3ccccc23)c(OC)c1OC`, the max response was -1.59% (inactive).

In the case of `Cc1ccc(NC(=O)c2ccc(Oc3ncccn3)cc2)cc1`, the max response is 32.1% (active).

As for `C=CCN(C(=O)Nc1ccc2c(c1)nc(C)n2C)c1ccccc1`, the max response was 32.3% (active).

For the compound `CCOC(=O)C(CC)Sc1ncnc2c1nnn2-c1ccc(F)cc1` (centres undefined), the max response is -1.76% (inactive).

Regarding `O=C(COc1ccc(S(=O)(=O)N2CCCCC2)cc1)NCc1ccccn1`, the max response is 0.485% (inactive).

With `COCCNC(=S)N(CCc1c(C)[nH]c2ccc(C)cc12)Cc1cccnc1`, the max response was -0.385% (inactive).

As for `COc1ccc(CNS(=O)(=O)c2cc(-c3cc(C)no3)ccc2C(C)C)cc1`, the max response is -0.908% (inactive).

For `O=C(NCCCN1CCOCC1)C1CCCN(S(=O)(=O)N2CCCCC2)C1` (centres undefined), the max response was 7.19% (inactive).

For the compound `COc1ccc(OC)c(C2C3=C(N=c4s/c(=C\c5cccc(O)c5)c(=O)n42)c2ccccc2CC3)c1` (centres undefined), the max response was -1.53% (inactive).

As for `O=C(NCc1ccc2c(c1)OCO2)c1sccc1Br`, the max response is 16.3% (active).

As for `CC(C)OC(=O)c1ccc(COc2ccc3ccc(=O)oc3c2)o1`, the max response was 22.4% (inactive).

Turning to `Cn1cc(CNC(=O)c2ccc(OC3CCN(Cc4ccccn4)CC3)cc2)cn1`, the max response is 9.98% (inactive).

Regarding `COc1ccc(-c2c(-c3ccc(OC)cc3O)nc(C)nc2C(F)(F)F)cc1`, the max response was -2.37% (inactive).

As to `CCN(CC)C(=O)CSc1ncnc2c1cnn2-c1ccccc1`, the max response was 38.4% (active).

For the compound `COC(=O)c1ccc(NCC(=O)N2CCCCCC2)cc1`, the max response was 19.4% (active).

Consider `CN1C(=O)/C(=C/C=C2\SCCN2C)OC1=S`, for which the max response was 37.4% (active).

`COc1ccc(S(=O)(=O)N2CCN(C(=S)NCC3CCCO3)CC2)cc1OC` (centres undefined): the max response was -1.28% (inactive).

`CCNC(=O)Nc1ccc(S(=O)(=O)Nc2cnc(C)nc2C)cc1`: the max response was -7.45% (inactive).

On to `CC(NC(=O)COc1cccnc1[N+](=O)[O-])c1ccc(Cl)cc1Cl` (centres undefined), for which the max response is -5.73% (inactive).

`Clc1ccc(-c2nnc(SCc3nc4ccccc4s3)o2)cc1`: the max response was 31.5% (active).

Regarding `COC(=O)c1sccc1N/N=C(\C)c1ccc(F)c(Cl)c1`, the max response is 7.97% (inactive).

For the compound `CN(C)CCn1c(=S)[nH]c2ccc(Cl)cc2c1=O`, the max response was -5.79% (inactive).

Take `O=C(NCc1ccco1)c1cccn2c(=O)c3c4c(sc3nc12)CCCC4`: the max response was 13.5% (inactive).

Take `Cc1ccc(OCc2nnc(SC3CCc4ccccc4C3=O)n2C)cc1` (centres undefined): the max response was 4.12% (inactive).

For `OC(CNCCc1ccc(Cl)cc1Cl)COc1ccccc1` (centres undefined), the max response was -1.8% (inactive).

Take `N/C(=N\OC(=O)N1c2ccccc2Sc2ccccc21)c1ccc(Br)cc1`: the max response was -1.54% (inactive).

Take `CC(=O)c1ccc(NC(=O)c2cc(-c3cccs3)on2)cc1`: the max response was 16.4% (active).

As for `Cn1c(S(=O)(=O)O)nc2ccccc21`, the max response is -1.42% (inactive).

With `Cc1ccc(-c2ccnc3[nH]n(-c4ccccc4)c(=O)c23)cc1`, the max response was 4.53% (inactive).

`Cc1ccc(C)c(CN2CCC(CNC(=O)Nc3ccc(C)c(F)c3)CC2)c1`: the max response was 1.71% (inactive).

Regarding `CCOc1ccc(NC(=O)[C@H](C)NC(=O)C2CC(=O)N(c3ccc(OC)cc3)C2)cc1` (some centres undefined), the max response was 4.95% (inactive).

Consider `CCn1cc(/C=C(\NC(=O)c2ccc(C)cc2)C(=O)NCCN2CCOCC2)c2ccccc21`, for which the max response is -1.13% (inactive).

Regarding `CN1C(=O)c2cccc3c(N)ccc(c23)C1=O`, the max response is -4.64% (inactive).

Turning to `CCOC(=O)CSc1nnc(-c2ccc([N+](=O)[O-])cc2)o1`, the max response is -0.444% (inactive).

Turning to `O=C(CSc1nc(C2CC2)nc2ccccc12)Nc1cccc(O)c1`, the max response is -1.26% (inactive).

As to `C/C(CC(=O)N1CCN(C=O)CC1)=N\NC(=O)c1ccc(Br)cc1`, the max response was 7.55% (inactive).

Consider `Cc1cc(C)n(-c2ccc(NC(=O)C3CCCCN3C(=O)c3cccs3)cc2)n1` (centres undefined), for which the max response was 7.2% (inactive).

For the compound `COc1ccc(C2/C=C\CN(C(=O)c3ccc(C)cc3)C(Cc3ccccc3)C(=O)N2Cc2ccc(F)cc2)cc1` (centres undefined), the max response is 2.85% (inactive).

`COC(=O)c1cccc(N(CC(=O)NCC2CCCO2)C(=O)CCC(=O)Nc2cc(C)on2)c1` (centres undefined): the max response was -2.44% (inactive).

In the case of `C/C(=N\NC(=O)c1cc2c(s1)CCC(C)C2)c1cccnc1` (centres undefined), the max response was 19.2% (active).

`O=C(Nc1nc2ccccc2s1)c1ccc2c(c1)OCO2`: the max response was 16.2% (active).

Consider `CSc1ncccc1C(=O)OCc1ccc(Br)cc1`, for which the max response is 36.2% (active).

As to `CCCCSCCCNC(=O)C1CCC(CNS(=O)(=O)c2ccc(NC(C)=O)cc2)CC1` (centres undefined), the max response was 0.78% (inactive).

In the case of `C=CCSc1nc2ccccc2[nH]1`, the max response is 12.4% (inactive).

For `CC1CCN(C(=O)c2ccc3c(c2)NC(=O)CN3)CC1`, the max response was -6.43% (inactive).

Consider `O=C(Cn1cc(C(=O)c2cccs2)c2ccccc21)NCc1cccs1`, for which the max response is 39% (active).

For the compound `Cc1cc(C)cc(Oc2nc3c(C)cccn3c(=O)c2/C=C(\C#N)C(=O)NC2CCS(=O)(=O)C2)c1` (centres undefined), the max response was -2.61% (inactive).

Regarding `Cc1ccc(CC2(O)CCN(CCOc3ccc(O)cc3)CC2)cc1`, the max response was 4.37% (inactive).

As for `COc1cccc(NC(=O)Cc2ccc(C)cc2)c1`, the max response is 27.5% (active).

`COc1cc(/C=N/NC(=O)Cc2ccccc2)cc(OC)c1OC`: the max response is -1.38% (inactive).

On to `Cc1ccccc1N1CC(c2nc3ccccc3[nH]2)CC1=O` (centres undefined), for which the max response was -2.15% (inactive).

Turning to `Cc1ccc(C2C(C#N)C(C#N)N3CCCN23)cc1` (centres undefined), the max response is 14.4% (inactive).

For the compound `CC(/C=C/c1ccco1)=N/NC(=O)C1COc2ccccc2O1` (centres undefined), the max response was 7.66% (inactive).

`O=C(/C=C/c1ccc(Cl)cc1)NCCCn1ccnc1`: the max response was 13.1% (active).

As for `Cc1occc1C(=O)Nc1nnc(-c2ccncc2)s1`, the max response was 15.8% (inactive).

With `O=C(OCC1O[C@@H](OC(=O)c2cc(O)c(O)c(O)c2)[C@@H](OC(=O)c2cc(O)c(O)c(O)c2)[C@@H](OC(=O)c2cc(O)c(O)c(O)c2)[C@@H]1OC(=O)c1cc(O)c(O)c(O)c1)c1cc(O)c(O)c(O)c1` (some centres undefined), the max response was -3.49% (inactive).

On to `Cc1ccc(NC(=O)CSc2cccc3cccnc23)c(C)c1`, for which the max response was 21% (inactive).

Regarding `COc1ccc(CNc2nc3c(c(=O)[nH]c(=O)n3C)n2Cc2ccccc2)cc1`, the max response is 1.15% (inactive).

For the compound `Cc1ccc(-c2nnc(SCC(=O)N/N=C/c3cccs3)n2-c2ccc(C)cc2)cc1`, the max response is -2.1% (inactive).

Turning to `CN(C)C(=O)c1nc2ccc(Cl)cn2c1CNCc1cccc(OC(F)(F)F)c1`, the max response was 0.689% (inactive).

`COc1cccc(-c2nnc(NC(=O)c3ccc(S(=O)(=O)N(CC(C)C)CC(C)C)cc3)o2)c1`: the max response was -5.08% (inactive).

Consider `C/C(N)=C(/C#N)C(=O)COC(=O)c1cc(-c2ccc(C)cc2)nc2ccccc12`, for which the max response is 32.1% (active).

With `COc1ccc(CNC(=O)COC(=O)/C=C/c2ccc(S(=O)(=O)N3CCOCC3)cc2)cc1`, the max response was 9.31% (inactive).

Regarding `Cc1nn(C)c(C)c1CN(C(=O)CCc1nnc(Cc2c[nH]c3ccccc23)o1)C(C)C`, the max response was -2.58% (inactive).

Consider `CN(C)c1ccc(-n2cccc2/C=N/n2cnnc2)cc1`, for which the max response is 36.3% (active).

As for `CN(Cc1ccccc1)C(=O)c1cccc(C(=O)N(C)Cc2ccccc2)c1`, the max response is -3.47% (inactive).

Consider `O=C(CSc1nc2ccccc2o1)N1CCN(c2ccccc2)CC1`, for which the max response was -3.14% (inactive).

Take `Cc1ccc(S/C(=N\S(=O)(=O)c2ccc(Cl)cc2)c2ccccc2)cc1`: the max response was -3.74% (inactive).

(Values after PubChem BioAssay AID2314 (National Center for Advancing Translational Sciences (NCATS), 2010).)
